Results: PubChem BioAssay AID1851 (National Center for Advancing Translational Sciences (NCATS), 2009)
Among all 16,000 compounds or so, about 5,800 (36%) were called active. Another 23% or so got no clear call; they are omitted. The list shows a part of the results. Unmarked numbers belong to inactive results. Calls come from the whole dose curve; as a rule, active = well fitted curve in the direction sought with a large enough effect; inconclusive = small, poorly fitted or top-dose-only effect, or effect the other way; inactive = no such curve, though single readings can be large or run the other way.

The compounds below were run against Cytochrome P450 2C19 (Homo sapiens) (UniProt P33261) (assay: Cytochrome panel assay with activity outcomes). Details: recombinant CYP, pro-luciferin dealkylation, luminescence, p450-cyp2c19; series mostly up to 57.1 µM.
% is set by controls: 0 for no effect and ±100 for the full control effect.

Sequence of Cytochrome P450 2C19 (Homo sapiens) (P33261 whole entry, looked up): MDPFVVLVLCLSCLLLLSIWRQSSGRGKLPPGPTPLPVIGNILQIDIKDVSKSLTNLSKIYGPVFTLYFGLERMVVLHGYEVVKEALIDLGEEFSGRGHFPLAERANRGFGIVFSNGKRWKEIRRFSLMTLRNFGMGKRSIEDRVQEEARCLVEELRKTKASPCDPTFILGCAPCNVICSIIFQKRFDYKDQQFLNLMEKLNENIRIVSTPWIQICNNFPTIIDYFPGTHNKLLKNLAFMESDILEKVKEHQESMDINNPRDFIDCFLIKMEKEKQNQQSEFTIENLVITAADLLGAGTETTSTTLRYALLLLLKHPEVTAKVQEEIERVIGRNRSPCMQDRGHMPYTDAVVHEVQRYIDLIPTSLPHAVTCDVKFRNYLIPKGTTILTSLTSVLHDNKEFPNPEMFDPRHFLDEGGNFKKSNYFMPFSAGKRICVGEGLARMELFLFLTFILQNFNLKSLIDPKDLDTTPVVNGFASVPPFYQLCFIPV

| Compound | AC50 | activity, negative = inhibition |
| --- | --- | --- |
| CCn1c(-c2ccc(N(C)C)cc2)nc2ccccc21 | 39.8 µM (active) | – |
| Nc1ccccc1C(=O)/C=C\c1ccc2c(c1)OCO2 | 1 µM (active) | – |
| CSc1nc(O)c(Cc2ccccc2)c(=O)[nH]1 | inactive | – |
| CCCSc1nc(C)cc(C)c1C(N)=O | inactive | – |
| c1ccc(CNc2ncncc2-c2ccoc2)cc1 | 10 µM (active) | – |
| CCNc1ncc2nc(-c3ccccc3)c(=O)n(Cc3ccc(F)cc3)c2n1 | inactive | – |
| Cc1cc(Cl)ccc1OCC(=O)N/N=C1\CCCc2ccccc21 | inactive | – |
| Cc1ccc(-c2csc(NC(=S)NC(=O)/C=C/c3ccco3)n2)cc1 | inactive | – |
| O=C(CSc1nnc(-c2ccccc2)n1-c1ccccc1)c1cccs1 | 0.631 µM (active) | – |
| CC(C)(C)C(=O)NC(Nc1cccc2cccnc12)C(Cl)(Cl)Cl (centres undefined) | 0.794 µM (active) | – |
| O=C(O)[C@H]1CCCC[C@@H]1C(=O)Nc1nc2ccccc2[nH]1 | – | 26.5% [at 11.4 µM] |
| Nc1nc(SCc2ccccc2)c2ncn(Cc3ccccc3)c2n1 | 2.51 µM (active) | – |
| C(/C=C\c1ccccc1)=Nc1ccc2c(c1)Cc1ccccc1-2 | 3.98 µM (active) | – |
| O=C(CSc1nc2ccccc2o1)Nc1ccccc1N1CCCCCC1 | 15.8 µM (active) | – |
| Cc1cccc(Oc2coc3cc(OC(=O)c4cccs4)ccc3c2=O)c1 | 3.98 µM (active) | – |
| COc1ccc(CCCC(=O)NC2CCCCC2)cc1 | 3.16 µM (active) | – |
| COc1ccc(/C=C(/C#N)C(=O)NC2CCCCC2)cc1Br | inactive | – |
| O=C(O)c1ccc(NCc2nc3cc4ccccc4cc3[nH]2)cc1 | – | 60.6% [at 11.4 µM] |
| Cn1c(CN2CCCCC2)nc2cc(NC(=O)c3ccc(Cl)cc3)ccc21 | 28.2 µM (active) | – |
| CCN1C(=O)[C@H]2[C@H]3[C@H](O)[C@H](O)C/C(=N/OC[C@@H](O)COCc4ccco4)[C@H]3CC[C@@H]2C1=O | – | -33.5% [at 11.4 µM] |
| CCNc1ncc2nc(-c3ccc(OC)cc3)c(=O)n(-c3ccc(OC)cc3)c2n1 | inactive | – |
| COc1ccc(C(=O)N2CCC3(CC2)CCN(C(c2ccccc2)c2ccccc2)CC3)cc1 | inactive | – |
| CC(C)NC(=O)CSc1nnc(C2CC2)n1-c1ccccc1 | inactive | – |
| COC(=O)Nc1nc2ccc(C(=O)c3ccccc3)cc2[nH]1 | – | -36.1% [at 25.6 µM] |

| Compound | AC50 | activity, negative = inhibition |
| --- | --- | --- |
| Cc1cc2ccc(OC(=O)c3ccc(N=C(N)N)cc3)cc2oc1=O | – | 13.8% [at 11.4 µM] |
| COc1ccccc1CNc1ncnc2ccc(-c3ccccc3OC)cc12 | 3.16 µM (active) | – |
| Cc1ccc2nc(SCC(=O)NCc3cccs3)c(C#N)cc2c1 | inactive | – |
| OCCSCc1cc(Cl)cc(Cl)c1O | – | -25.3% [at 11.4 µM] |
| CC1=C(C#N)C(Nc2ccc(Cl)cn2)(C(F)(F)F)C(=O)N1 (centres undefined) | 0.794 µM (active) | – |
| C=C1C(=O)O[C@@H]2[C@@H]1CC/C(C)=C\CC[C@@]1(C)O[C@H]21 | inactive | – |
| COc1cccc(C2C3(C#N)C(N)=NC(OC)(OC)C23C#N)c1 (centres undefined) | 4.47 µM (active) | – |
| CCC/C=C(\CCC)C(NC(=O)c1ccc(C(F)(F)F)cc1)c1ccccc1 (centres undefined) | 10 µM (active) | – |
| C=CCn1c(C)cc(C(=O)CN2C(=O)c3ccccc3C2=O)c1C | 3.98 µM (active) | – |
| COc1ccc(NC(=O)CN(C)S(=O)(=O)c2ccc(Cl)cc2)c([N+](=O)[O-])c1 | 8.91 µM (active) | – |
| C[C@@H](CC(=O)O)[C@@H](N)C(=O)O | inactive | – |
| COc1ccccc1-c1nc(NCCNC(C)=O)c2ccccc2n1 | inactive | – |
| CCOc1ccccc1Nc1nc(-c2sc(NC(=O)c3ccccc3)nc2C)cs1 | 3.16 µM (active) | – |
| COc1ccc(-c2cc(C(F)(F)F)n3nc(C(=O)N4CCCCC4)cc3n2)cc1 | 14.1 µM (active) | – |
| C/C=C\C[C@@H](C)[C@@H](O)[C@H]1C(=O)N[C@@H](CC)C(=O)N(C)CC(=O)N(C)[C@@H](CC(C)C)C(=O)N[C@@H](C(C)C)C(=O)N(C)[C@@H](CC(C)C)C(=O)N[C@@H](C)C(=O)N[C@H](C)C(=O)N(C)[C@@H](CC(C)C)C(=O)N(C)[C@@H](CC(C)C)C(=O)N(C)[C@@H](C(C)C)C(=O)N1C | inactive | – |
| Cc1ccc(-n2c3c(c(=O)[nH]c2=O)C(NS(=O)(=O)c2ccc(C)cc2)(C(F)(F)F)C(=O)N3)cc1 (centres undefined) | inactive | – |
| CNCCc1ccccn1 | – | 6.91% [at 25.6 µM] |
| CCc1ccc(N2CC(C(=O)NC3=NCCS3)CC2=O)cc1 (centres undefined) | 15.8 µM (active) | – |
| C#C[C@H](N)CCC(=O)O | inactive | – |
| CC(=O)NC(NC(C)=O)c1ccc(Br)cc1 | inactive | – |
| COc1cc(OC)cc(C(=O)Nc2ccccc2C(=O)N2CCCC2)c1 | 28.2 µM (active) | – |
| Cc1cccc2sc(NC(=O)C3c4ccccc4Oc4ccccc43)nc12 | 2.51 µM (active) | – |
| Cc1sc(NC(=O)C2CCCCC2)c(C#N)c1-c1ccccc1 | 2.82 µM (active) | – |
| CN1CCC2(CC1)CCN(C(=O)c1cc(C(F)(F)F)cc(C(F)(F)F)c1)CC2 | inactive | – |

| Compound | AC50 | activity, negative = inhibition |
| --- | --- | --- |
| CCOC(=O)COc1cc(OCC(=O)OCC)c2c(=O)cc(-c3ccccc3)oc2c1 | 14.1 µM (active) | – |
| O=C1NC(=O)C(c2ccccc2[N+](=O)[O-])=C1Nc1ccc(O)c(Cl)c1 | inactive | – |
| N#Cc1cccc(-c2nccc(-n3ccnc3)n2)c1 | 7.94 µM (active) | – |
| O=S(=O)(Nc1ccc2oc(-c3ccccc3)nc2c1)c1ccccc1 | 0.631 µM (active) | – |
| Cc1cc(C)n(Cc2ccc(NC(=O)c3ccc(COc4ccccc4Br)cc3)cc2)n1 | 3.98 µM (active) | – |
| O=C(OC(C(=O)NC1CCCC1)c1ccncc1)C1=Cc2ccccc2OC1 (centres undefined) | 1.12 µM (active) | – |
| Cc1c(C)c2c(c(C)c1O)CC[C@@](C)(C(=O)O)O2 | – | 9.1% [at 25.6 µM] |
| CCN(CC)CCOC(=O)c1ccc(N)cc1 | inactive | – |
| CS(=O)(=O)Nc1cccc(-c2nc(NCCN3CCOCC3)c3ccccc3n2)c1 | inactive | – |
| COC(=O)[C@@]1(Cc2ccccc2)[C@H]2c3cc(C(=O)N4CCCC4)[nH]c3C[C@H]2CN1C(=O)c1ccccc1 | 0.501 µM (active) | – |
| CCc1nnc(SCc2ccc(OC(C)C)cc2)n1N | 10 µM (active) | – |
| O=c1c(-c2cc(F)cc(F)c2)nc2cncnc2n1Cc1ccccc1Cl | 1.58 µM (active) | – |
| O=S(=O)(Nc1nc(-c2sccc2Cl)cs1)c1cc(Cl)ccc1Cl | 0.2 µM (active) | – |
| COc1ccc(C[C@H](N)C(=O)N[C@@H]2[C@H](O)[C@H](n3cnc4c(N(C)C)ncnc43)O[C@@H]2CO)cc1 | – | 10.8% [at 25.6 µM] |
| COC(=O)C1C(=O)C2=C(CC1C)NC(=O)CC2c1cccc(C)c1 (centres undefined) | 11.2 µM (active) | – |
| CSc1ccccc1NC(=O)CSCc1ccc(C)cc1 | 1.78 µM (active) | – |
| O=C1c2ccccc2-c2n[nH]c3cccc1c23 | inactive | – |
| CN(C)C(=O)c1ccc(-c2nc(Nc3ccccc3)c3ccccc3n2)cc1 | 15.8 µM (active) | – |
| N#C/C(=C\c1cccs1)C(=O)NCC1CCCO1 (centres undefined) | inactive | – |
| C/C(CC(=O)NC1CCCC1)=N\NC(=O)Cc1cccs1 | inactive | – |
| Cn1c(=O)n(CCC(=O)O)c2ccccc21 | inactive | – |
| CCS(=O)(=O)N(C)[C@@H]1c2cc(C#N)ccc2OC(C)(C)[C@H]1O | inactive | – |
| Nc1c2c(nc3ccccc13)CCCC2 | inactive | – |
| CC(C)Cn1cnc2c(SCc3ccccn3)nc(N)nc21 | – | 9.26% [at 11.4 µM] |

| Compound | AC50 | activity, negative = inhibition |
| --- | --- | --- |
| CCOC(=O)C1=C(C)NC(=S)NC1c1cccc(O)c1 (centres undefined) | 25.1 µM (active) | – |
| Nc1nc2c(ncn2COC(CO)CO)c(=O)[nH]1 | inactive | – |
| CC(C)NC(=O)N1CCC2(CC1)CCN(C(=O)c1cc(C(F)(F)F)cc(C(F)(F)F)c1)CC2 | inactive | – |
| O=C1SC(c2ccccc2)=C/C1=C\N1CCCCC1 | 2 µM (active) | – |
| NCCSSCCN | inactive | – |
| O=C(c1ccc2c(=O)n(Cc3ccco3)c(=S)[nH]c2c1)N1CCN(c2ccccc2)CC1 | 2.24 µM (active) | – |
| C[N+](C)(C)CCCSc1nc2ccccc2[nH]1 | – | 32.5% [at 11.4 µM] |
| COc1cccc(Nc2ncc3nc(-c4ccc(Cl)cc4)c(=O)n(C4CC4)c3n2)c1 | inactive | – |
| CCOc1ccc2nc(SCc3ccccc3C#N)sc2c1 | 1.26 µM (active) | – |
| Cc1cnc(CNc2nc(-c3ccoc3)nc3ccccc23)cn1 | inactive | – |
| O=C1Nc2ccc(F)cc2C12SCCS2 | 11.2 µM (active) | – |
| C[C@H](C(=O)c1ccccc1)[C@@H](c1ccccc1)N1CCOCC1 | 1.58 µM (active) | – |
| Cc1c(C)c2c(C)[nH]nc2oc1=O | 17.8 µM (active) | – |
| COc1ccc(OC)c2[nH]c(=O)c(CCNC(=O)C3CCCCC3)cc12 | 10 µM (active) | – |
| CCCc1nn2c(=O)c(C(c3ccc(C)cc3)c3c(O)nc4sc(CCC)nn4c3=O)c(O)nc2s1 | inactive | – |
| Nc1c(OCC(=O)O)ccc2cc(S(=O)(=O)O)ccc12 | – | -19.3% [at 11.4 µM] |
| CN(C)Cc1cc(C(C)(C)C)ccc1-c1ccc(C(C)(C)C)cc1CN(C)C | – | 39.4% [at 11.4 µM] |
| O=C(Nc1cc(C(F)(F)F)ccc1N1CCCCC1)c1ccc(Br)o1 | 11.2 µM (active) | – |
| CCc1ccccc1NC(=S)NCc1ccc2c(c1)OCO2 | 1.26 µM (active) | – |
| COc1cc(N)c(Cl)cc1C(=O)OCCCN1CCCCC1 | inactive | – |
| O=C(CSc1nc2ccccc2o1)N1c2ccccc2Sc2ccc(Cl)cc21 | 2.51 µM (active) | – |
| COc1ccc(-c2nnc(-c3cccnc3)o2)cc1 | 17.8 µM (active) | – |
